Results reported in PubChem BioAssay (NCATS).
Inconclusive results are not listed. Where a call stands in place of a potency, no number is given. Active and inactive are the calls of the source. Calls follow the shape of the dose curve; as a rule, active = well fitted cell-killing curve with a large enough effect; inconclusive = small, poorly fitted or top-dose-only effect; inactive = flat fitted curve, though single readings scatter.

assay: qHTS of pediatric cancer cell lines to identify multiple opportunities for drug repurposing: Primary screen for U-2 OS cells (AID 1347096); settings: U-2 OS viability, CellTiter-Glo luminescence, 48 h; series mostly up to 46 µM; also: nearly all actives have a fitted effect of over 50% in size
Summary of the method: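 Viability after 48 h compound treatment at 37C, 500-1,000 cells/well, read as ATP luminescence with CellTiter-Glo. Primary screens used 11-point (MIPE, 0.78 nM-46 µM) or 8-point (NPC, 0.59 nM-46 µM) final concentrations; follow-up screens used 11-point dilutions.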
Potency is read from the fitted curve at half-maximal effect.

Compound | Potency
CC1Cc2ccccc2N1NC(=O)c1ccc(Cl)c(S(N)(=O)=O)c1 (stereo not given) | inactive
O=C(OC1C[C@H]2CC[C@@H](C1)[N+]21CCCC1)C(O)(c1ccccc1)c1ccccc1 (stereo not given in full) | inactive
CCCCC(CC)COC(=O)C(C#N)=C(c1ccccc1)c1ccccc1 (stereo not given) | inactive
NNc1nncc2ccccc12 | inactive
Oc1ccc(OCc2ccccc2)cc1 | inactive
Cc1cc(C2CCCCC2)n(O)c(=O)c1 | inactive
COc1ccc2cc([C@H](C)C(=O)O)ccc2c1 | inactive
Nc1ncn([C@H]2C[C@H](O)[C@@H](CO)O2)c(=O)n1 | inactive
COc1c2occc2cc2ccc(=O)oc12 | inactive
C[Se]CCC(N)C(=O)O (stereo not given) | inactive
CC1(C)C(=O)N(CCN2CCC(C(=O)c3ccc(F)cc3)CC2)c2ccccc21 | inactive
CCCCCCCCCCCCCCCCCCCCCCO | inactive
O=C(NOCC1CC1)c1ccc(F)c(F)c1Nc1ccc(I)cc1Cl | 18.7 µM (active)
Cc1nc2n(c(=O)c1CCN1CCC(c3noc4cc(F)ccc34)CC1)CCCC2 | inactive
N=C(N)c1ccc2cc(OC(=O)c3ccc(N=C(N)N)cc3)ccc2c1 | inactive
CCN(CCO)CCCC(C)Nc1ccnc2cc(Cl)ccc12 (stereo not given) | inactive
CCN(CC)C(=S)SSC(=S)N(CC)CC | 0.0743 µM (active)
NC(=O)Cc1cccc(C(=O)c2ccccc2)c1N | inactive
Cc1ccc(NC(=O)c2ccc(CN3CCN(C)CC3)cc2)cc1Nc1nccc(-c2cccnc2)n1 | inactive
O=C(O)c1cn(-c2ccc(F)cc2)c2cc(N3CCNCC3)c(F)cc2c1=O | inactive
